# Measurements reported in paper PMC7862700, “An all-to-all approach to the identification of sequence-specific readers for epigenetic DNA modifications on cytosine”.
# How the values were obtained:
# Test in all cases: DAPPL (digital affinity profiling via proximity ligation, sequencing); 10 mM Tris-HCl pH 7.5, 50 mM NaCl, 1 mM DTT, 4% glycerol, room temperature, 30 min; GST-TFs on glutathione beads, 16-mer random dsDNA library, 0.1% formaldehyde crosslink after washing; high values mean tight binding
# Details in all cases: protein: recombinant; tags: N-terminal GST; dsDNA, one strand shown
# ETV2 = molecular target: T1, ETV2 (Homo sapiens, UniProt O00321 1-342)
# T1 sequence: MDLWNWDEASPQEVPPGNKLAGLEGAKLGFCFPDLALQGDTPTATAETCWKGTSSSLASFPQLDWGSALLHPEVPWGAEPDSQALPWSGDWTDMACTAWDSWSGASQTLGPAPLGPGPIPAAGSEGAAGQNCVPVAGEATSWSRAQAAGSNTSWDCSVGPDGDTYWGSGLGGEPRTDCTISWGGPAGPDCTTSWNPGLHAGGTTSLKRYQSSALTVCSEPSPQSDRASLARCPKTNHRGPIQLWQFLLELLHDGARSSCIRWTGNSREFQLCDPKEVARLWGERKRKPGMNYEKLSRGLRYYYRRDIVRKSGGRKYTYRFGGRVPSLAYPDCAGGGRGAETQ
# In short: (§1)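 A tag-only sample was pooled with DNA-barcoded human transcription factors that had been expressed in yeast as GST fusions and captured on glutathione beads. The pools were incubated for 30 min at room temperature with 200 nmole of a random double-stranded 16-mer DNA library in Tris/NaCl/DTT/glycerol buffer, then washed, crosslinked with 0.1% formaldehyde, proximity-ligated (BsaI/T4 ligase, 1 h, 37 °C), PCR-amplified and sequenced on an Illumina NextSeq500. Binding signal is each hexamer's read frequency for a factor divided by its frequency for the tag-only sample.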
# ELF3 = molecular target: T2, ELF3 (Homo sapiens, UniProt P78545 1-371)
# T2 sequence: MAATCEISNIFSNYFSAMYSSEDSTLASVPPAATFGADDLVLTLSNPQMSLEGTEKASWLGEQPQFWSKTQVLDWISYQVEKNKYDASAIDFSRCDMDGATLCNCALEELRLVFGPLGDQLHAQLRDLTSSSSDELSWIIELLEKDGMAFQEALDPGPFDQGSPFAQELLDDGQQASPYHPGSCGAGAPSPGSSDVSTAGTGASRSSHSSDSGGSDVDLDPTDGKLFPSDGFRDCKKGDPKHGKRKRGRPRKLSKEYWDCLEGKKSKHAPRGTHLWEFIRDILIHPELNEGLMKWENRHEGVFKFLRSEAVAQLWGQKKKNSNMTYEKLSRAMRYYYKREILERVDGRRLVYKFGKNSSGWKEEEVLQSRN
# In short: as §1
# ETV1 = ETV1 (Homo sapiens, UniProt P50549 1-477)
# In short: as §1
# ERF = molecular target: T3, ERF (Homo sapiens, UniProt P50548 1-548)
# T3 sequence: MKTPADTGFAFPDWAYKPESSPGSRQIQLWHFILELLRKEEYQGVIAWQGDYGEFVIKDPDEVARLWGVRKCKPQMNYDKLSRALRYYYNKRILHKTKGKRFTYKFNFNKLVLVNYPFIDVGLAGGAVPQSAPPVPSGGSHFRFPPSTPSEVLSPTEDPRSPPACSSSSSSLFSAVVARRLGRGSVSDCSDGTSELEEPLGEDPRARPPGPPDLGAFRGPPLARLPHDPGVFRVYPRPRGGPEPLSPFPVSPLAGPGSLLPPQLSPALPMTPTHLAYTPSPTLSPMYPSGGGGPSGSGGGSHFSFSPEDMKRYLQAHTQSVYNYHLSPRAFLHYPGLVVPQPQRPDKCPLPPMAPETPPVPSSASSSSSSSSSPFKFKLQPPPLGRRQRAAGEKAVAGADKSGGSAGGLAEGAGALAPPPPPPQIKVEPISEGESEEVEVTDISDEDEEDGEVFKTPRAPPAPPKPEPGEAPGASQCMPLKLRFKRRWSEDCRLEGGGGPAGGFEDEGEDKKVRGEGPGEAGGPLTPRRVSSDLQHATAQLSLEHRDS
# In short: as §1
# ETV3L = molecular target: T4, ETV3L (Homo sapiens, UniProt Q6ZN32 1-361)
# T4 sequence: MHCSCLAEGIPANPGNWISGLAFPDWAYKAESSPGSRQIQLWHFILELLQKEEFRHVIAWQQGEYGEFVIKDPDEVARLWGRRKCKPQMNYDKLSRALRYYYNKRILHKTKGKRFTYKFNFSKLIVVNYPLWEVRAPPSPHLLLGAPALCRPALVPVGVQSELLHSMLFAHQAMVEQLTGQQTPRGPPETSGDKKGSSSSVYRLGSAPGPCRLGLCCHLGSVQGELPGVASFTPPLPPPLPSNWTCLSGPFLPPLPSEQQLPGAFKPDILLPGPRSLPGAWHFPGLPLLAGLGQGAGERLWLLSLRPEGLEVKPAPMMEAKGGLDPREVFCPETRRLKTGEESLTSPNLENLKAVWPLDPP
# In short: as §1
# ETS2 = molecular target: T5, ETS2 (Homo sapiens, UniProt P15036 1-469)
# T5 sequence: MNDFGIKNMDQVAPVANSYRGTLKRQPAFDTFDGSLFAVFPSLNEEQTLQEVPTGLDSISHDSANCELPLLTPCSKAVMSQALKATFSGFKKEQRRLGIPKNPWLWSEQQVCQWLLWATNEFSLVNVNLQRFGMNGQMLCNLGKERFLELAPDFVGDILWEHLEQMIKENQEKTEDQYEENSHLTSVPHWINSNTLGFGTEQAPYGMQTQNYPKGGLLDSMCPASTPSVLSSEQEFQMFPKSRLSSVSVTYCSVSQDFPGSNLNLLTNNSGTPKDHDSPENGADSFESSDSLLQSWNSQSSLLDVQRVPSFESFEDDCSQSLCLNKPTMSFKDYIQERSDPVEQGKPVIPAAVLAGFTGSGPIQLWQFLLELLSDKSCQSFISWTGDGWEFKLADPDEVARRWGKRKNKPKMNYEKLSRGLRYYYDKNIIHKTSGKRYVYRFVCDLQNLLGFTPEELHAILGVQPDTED
# In short: as §1
# SPDEF = molecular target: T6, SPDEF (Homo sapiens, UniProt O95238 1-335)
# T6 sequence: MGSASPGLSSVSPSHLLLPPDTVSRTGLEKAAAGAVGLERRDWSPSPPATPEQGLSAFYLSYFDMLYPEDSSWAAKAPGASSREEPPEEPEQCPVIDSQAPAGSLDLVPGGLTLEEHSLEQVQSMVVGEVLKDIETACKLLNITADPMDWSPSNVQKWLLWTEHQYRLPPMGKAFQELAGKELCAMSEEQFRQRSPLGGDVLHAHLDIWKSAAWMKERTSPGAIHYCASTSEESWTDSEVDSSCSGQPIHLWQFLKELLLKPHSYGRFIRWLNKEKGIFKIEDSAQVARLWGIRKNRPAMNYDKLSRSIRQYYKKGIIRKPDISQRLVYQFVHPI
# In short: as §1
# ETV7 = molecular target: T7, ETV7 (Homo sapiens, UniProt Q9Y603 1-341)
# T7 sequence: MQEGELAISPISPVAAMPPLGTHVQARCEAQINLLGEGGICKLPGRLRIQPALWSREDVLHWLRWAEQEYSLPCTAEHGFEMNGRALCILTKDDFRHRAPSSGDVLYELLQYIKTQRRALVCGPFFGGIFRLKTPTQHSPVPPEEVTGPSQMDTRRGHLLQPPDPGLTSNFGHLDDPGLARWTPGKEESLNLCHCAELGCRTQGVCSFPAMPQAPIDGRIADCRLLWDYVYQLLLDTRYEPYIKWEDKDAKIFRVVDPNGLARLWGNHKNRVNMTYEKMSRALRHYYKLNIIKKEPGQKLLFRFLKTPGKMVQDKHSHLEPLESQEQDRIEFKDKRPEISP
# In short: as §1
# ETV3 = molecular target: T8, ETV3 (Homo sapiens, UniProt P41162-2 1-143)
# T8 sequence: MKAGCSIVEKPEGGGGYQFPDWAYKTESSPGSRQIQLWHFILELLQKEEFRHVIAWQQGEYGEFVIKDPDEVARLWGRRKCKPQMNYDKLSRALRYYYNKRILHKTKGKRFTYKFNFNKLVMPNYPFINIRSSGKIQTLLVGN
# In short: as §1
# ETV6 = ETV6 (Homo sapiens, UniProt P41212 1-452)
# In short: as §1
# Chain of ETV6 (P41212 whole entry): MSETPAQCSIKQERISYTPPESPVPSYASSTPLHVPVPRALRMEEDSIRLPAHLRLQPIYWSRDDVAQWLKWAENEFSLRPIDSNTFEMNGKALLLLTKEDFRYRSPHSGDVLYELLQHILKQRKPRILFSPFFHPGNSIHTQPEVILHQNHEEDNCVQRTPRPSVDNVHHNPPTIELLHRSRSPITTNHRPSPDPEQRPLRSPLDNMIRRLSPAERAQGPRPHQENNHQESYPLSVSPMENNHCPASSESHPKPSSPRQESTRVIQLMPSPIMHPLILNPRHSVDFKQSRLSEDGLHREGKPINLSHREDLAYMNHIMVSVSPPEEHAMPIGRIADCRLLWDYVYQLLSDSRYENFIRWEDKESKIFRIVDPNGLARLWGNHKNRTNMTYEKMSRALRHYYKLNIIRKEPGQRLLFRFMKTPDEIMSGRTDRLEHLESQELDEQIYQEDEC
# Chain of ETV1 (P50549 whole entry): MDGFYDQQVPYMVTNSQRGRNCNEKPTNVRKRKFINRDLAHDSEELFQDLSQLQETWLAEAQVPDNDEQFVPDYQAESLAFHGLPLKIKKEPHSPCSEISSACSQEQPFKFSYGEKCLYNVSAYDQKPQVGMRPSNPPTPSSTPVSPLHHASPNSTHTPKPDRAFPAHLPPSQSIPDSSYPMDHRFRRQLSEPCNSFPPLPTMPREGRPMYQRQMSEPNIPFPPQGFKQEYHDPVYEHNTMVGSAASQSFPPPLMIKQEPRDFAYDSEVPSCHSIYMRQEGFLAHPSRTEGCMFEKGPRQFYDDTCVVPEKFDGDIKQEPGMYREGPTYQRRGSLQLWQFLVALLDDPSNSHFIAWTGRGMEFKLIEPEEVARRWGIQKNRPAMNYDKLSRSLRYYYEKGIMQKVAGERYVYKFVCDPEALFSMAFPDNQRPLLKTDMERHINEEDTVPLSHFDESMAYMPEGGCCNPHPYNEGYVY
sequence,measurement,setting,value
CAAACA,binding signal,ETV2,"1.13 fold enrichment (6-mer frequency, TF over GST control)"
same,binding signal,ELF3,"1.21 fold enrichment (6-mer frequency, TF over GST control)"
same,binding signal,ETV1,"1.09 fold enrichment (6-mer frequency, TF over GST control)"
same,binding signal,ERF,"1.08 fold enrichment (6-mer frequency, TF over GST control)"
same,binding signal,ETV3L,"1.12 fold enrichment (6-mer frequency, TF over GST control)"
same,binding signal,ETS2,"1.16 fold enrichment (6-mer frequency, TF over GST control)"
same,binding signal,SPDEF,"1.12 fold enrichment (6-mer frequency, TF over GST control)"
same,binding signal,ETV7,"1.07 fold enrichment (6-mer frequency, TF over GST control)"
same,binding signal,ETV3,"1.13 fold enrichment (6-mer frequency, TF over GST control)"
same,binding signal,ETV6,"1.1 fold enrichment (6-mer frequency, TF over GST control)"
